From PubChem BioAssay
Active and inactive are the calls of the source.

What was measured:
[1] = small molecules captured by biotinylated probe aFSTL3 – biochemical, small-molecule microarray, fluorescence 635/667, stem cell growth factor project, primary screen (AID 1064); details: higher = more signal;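 also: measures binding of the biotinylated anti-FSTL3 antibody to printed compounds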
[2] = binders from COS7 lysate, DM2A8 probe, primary screen, torsin A project, cell lysate, small-molecule microarray, fluorescence 635/667 (AID 1065); details: higher = more signal, COS7 lysate expressing mutant human TOR1A
[3] = small molecules captured by biotinylated probe aFGF2 – biochemical, small-molecule microarray, fluorescence 635/667, stem cell growth factor project, primary screen (AID 1067); details: higher = more signal;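 also: measures binding of biotinylated aFGF2 protein to printed compounds on slides; z-score merges feature fluorescence and signal-to-noise across triplicate slides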
[4] = small molecules captured by biotinylated probe aFGF10 – biochemical, small-molecule microarray, fluorescence 635/667, stem cell growth factor project, primary screen (AID 1071); details: higher = more signal;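 also: score merges 667 nm spot intensity and signal to noise from triplicate slides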
[5] = molecular target: Neurogenic locus notch homolog protein 2 (Homo sapiens) (UniProt Q04721); test: small molecules binding Notch2 protein – biochemical, small-molecule microarray, 635 nm fluorescence, stem cell growth factors, primary screen (AID 1073); details: higher = more signal
Neurogenic locus notch homolog protein 2 (Homo sapiens), sequence (Q04721 whole entry, looked up, canonical isoform): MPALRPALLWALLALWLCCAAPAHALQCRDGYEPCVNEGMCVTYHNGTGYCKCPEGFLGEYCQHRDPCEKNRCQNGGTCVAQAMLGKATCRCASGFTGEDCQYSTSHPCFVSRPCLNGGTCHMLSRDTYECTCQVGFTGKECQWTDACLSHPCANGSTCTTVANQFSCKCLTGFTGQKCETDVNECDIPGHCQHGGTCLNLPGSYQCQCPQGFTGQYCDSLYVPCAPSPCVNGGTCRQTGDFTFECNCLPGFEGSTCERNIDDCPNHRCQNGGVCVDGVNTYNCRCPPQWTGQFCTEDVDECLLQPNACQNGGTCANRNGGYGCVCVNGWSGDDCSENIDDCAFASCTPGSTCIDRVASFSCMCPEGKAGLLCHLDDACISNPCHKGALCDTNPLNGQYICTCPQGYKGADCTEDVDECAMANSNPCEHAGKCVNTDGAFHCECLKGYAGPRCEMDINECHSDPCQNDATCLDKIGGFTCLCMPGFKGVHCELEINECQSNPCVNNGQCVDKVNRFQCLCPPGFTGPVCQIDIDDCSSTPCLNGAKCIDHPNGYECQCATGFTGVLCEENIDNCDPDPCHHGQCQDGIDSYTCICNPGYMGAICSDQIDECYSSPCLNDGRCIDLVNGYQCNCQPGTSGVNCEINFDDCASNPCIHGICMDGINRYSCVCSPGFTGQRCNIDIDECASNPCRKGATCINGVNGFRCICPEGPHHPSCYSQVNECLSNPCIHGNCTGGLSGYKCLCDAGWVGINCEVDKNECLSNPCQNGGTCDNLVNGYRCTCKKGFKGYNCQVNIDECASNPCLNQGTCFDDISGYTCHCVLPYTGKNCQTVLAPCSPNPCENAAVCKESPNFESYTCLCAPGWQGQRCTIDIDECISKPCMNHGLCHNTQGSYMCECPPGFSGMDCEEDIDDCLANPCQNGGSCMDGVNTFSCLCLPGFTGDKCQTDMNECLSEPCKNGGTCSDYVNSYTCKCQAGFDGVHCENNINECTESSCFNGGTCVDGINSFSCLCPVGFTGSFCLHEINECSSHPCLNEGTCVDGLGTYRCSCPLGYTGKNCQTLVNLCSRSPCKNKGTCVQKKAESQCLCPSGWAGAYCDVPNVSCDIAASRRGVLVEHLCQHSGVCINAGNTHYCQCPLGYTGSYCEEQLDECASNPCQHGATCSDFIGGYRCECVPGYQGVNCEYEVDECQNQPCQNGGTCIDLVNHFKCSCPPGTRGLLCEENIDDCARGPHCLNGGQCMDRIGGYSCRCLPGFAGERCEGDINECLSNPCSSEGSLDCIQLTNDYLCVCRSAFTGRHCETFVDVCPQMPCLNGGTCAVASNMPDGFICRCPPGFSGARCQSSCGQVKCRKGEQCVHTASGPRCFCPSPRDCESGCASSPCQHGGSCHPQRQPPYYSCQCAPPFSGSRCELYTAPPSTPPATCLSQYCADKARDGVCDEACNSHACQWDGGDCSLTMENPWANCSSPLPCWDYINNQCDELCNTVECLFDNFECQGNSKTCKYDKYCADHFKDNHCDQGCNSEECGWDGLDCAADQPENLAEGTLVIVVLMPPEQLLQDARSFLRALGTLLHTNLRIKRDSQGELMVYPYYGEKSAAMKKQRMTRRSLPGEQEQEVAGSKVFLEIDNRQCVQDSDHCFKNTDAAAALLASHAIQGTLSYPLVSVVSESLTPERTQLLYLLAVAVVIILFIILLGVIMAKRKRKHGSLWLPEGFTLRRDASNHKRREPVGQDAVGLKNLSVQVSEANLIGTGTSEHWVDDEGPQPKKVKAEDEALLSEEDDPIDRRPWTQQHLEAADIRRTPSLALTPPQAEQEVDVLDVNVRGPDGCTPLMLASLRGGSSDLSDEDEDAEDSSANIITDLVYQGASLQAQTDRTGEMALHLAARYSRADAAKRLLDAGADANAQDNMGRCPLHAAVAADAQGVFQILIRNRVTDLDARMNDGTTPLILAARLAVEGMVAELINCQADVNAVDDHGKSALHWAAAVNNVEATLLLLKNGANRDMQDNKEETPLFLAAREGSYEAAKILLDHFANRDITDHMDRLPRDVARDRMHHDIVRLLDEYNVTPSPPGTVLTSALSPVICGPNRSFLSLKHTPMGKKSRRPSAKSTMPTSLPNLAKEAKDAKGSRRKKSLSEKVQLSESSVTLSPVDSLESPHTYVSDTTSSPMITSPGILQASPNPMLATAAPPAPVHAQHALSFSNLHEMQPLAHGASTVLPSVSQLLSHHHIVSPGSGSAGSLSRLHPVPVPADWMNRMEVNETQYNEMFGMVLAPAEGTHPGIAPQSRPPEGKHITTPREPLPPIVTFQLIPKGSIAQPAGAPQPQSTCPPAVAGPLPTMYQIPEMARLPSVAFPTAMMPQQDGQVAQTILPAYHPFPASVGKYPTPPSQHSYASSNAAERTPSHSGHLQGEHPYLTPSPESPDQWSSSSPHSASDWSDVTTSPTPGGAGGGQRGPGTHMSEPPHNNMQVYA

[6] = molecular target: Pro-neuregulin-1, membrane-bound isoform (Homo sapiens) (UniProt Q02297); test: small molecules binding neuregulin-1 protein – biochemical, small-molecule microarray, fluorescence 635/667, psychiatric disease protein project, primary screen (AID 1075); details: NRG1 binding, 635 nm fluorescence, higher = more signal;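 also: score combines 667 nm spot fluorescence with signal to noise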
[7] = system: Neuregulin-1 EGF-like domain; test: small molecules binding NRG1 EGF domain – biochemical, small-molecule microarray, 635 nm fluorescence, primary screen (AID 1081); details: higher = more signal;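 also: binding of the protein to compounds printed on small-molecule microarray slides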
[8] = FRG1 expression reporter modulators in myotubes – cell-based, C2C12 myotubes, firefly/Renilla luciferase, luminescence, FRG1 inhibition for FSHD, primary screen (AID 1084); details: FRG1 promoter luciferase, higher = more signal, called active from +8 up or from −8 down
[9] = small molecules captured by biotinylated probe aFST – biochemical, small-molecule microarray, fluorescence 635/667, stem cell growth factor project, primary screen (AID 1086); details: higher = more signal;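 also: score merges 667 nm fluorescence with signal-to-noise of each printed compound spot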
[10] = binders of probe aHhip on microarray, primary screen, stem cell growth factor project, biochemical, small-molecule microarray, fluorescence 635/667 (AID 1087); details: higher = more signal;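 also: score merges spot fluorescence at 667nm with spot signal to noise ratio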
[11] = system: PRMT1 (protein arginine N-methyltransferase 1); test: small molecules binding arginine methyltransferase PRMT1 – biochemical, small-molecule microarray, 635 nm fluorescence, primary screen (AID 1088); details: higher = more signal;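 also: binding of Prmt1 protein to compounds spotted on small-molecule microarray slides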
[12] = growth effects on S. cerevisiae YJM789 – YJM789 clinical isolate, OD600, 24 h, basal, primary screen (AID 1089); details: higher = more signal, called active from +8 up or from −8 down;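 also: growth of clinical yeast isolate S. cerevisiae YJM 789 seeded 1000 cells per well; test concentration not given here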
[13] = S. pombe growth modifiers, basal conditions – strain 972, OD600, 24 h, no modulator, primary screen (AID 1090);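 also: basal condition with compound alone and no growth modifier present; test concentration not given here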; details: S. pombe 972 growth, higher = more signal, called active from +8 up or from −8 down
[14] = budding yeast growth modifiers under rapamycin – strain BY4716, OD600, 96 h, primary screen (AID 1091); also: test concentration not given here; details: S. cerevisiae BY4716 + rapamycin, higher = more signal, called active from +8 up or from −8 down
[15] = molecular target: Torsin-1A-interacting protein 2 (Homo sapiens) (UniProt Q8NFQ8); test: small molecules binding lysate-expressed LULL1 – cell lysate, human LULL1 lysate, 635/667 nm fluorescence, primary screen (AID 1092); details: small-molecule microarray, hLULL1 lysate binding, 635 nm fluorescence; higher = more signal;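 also: probe is lysate of COS7 cells overexpressing human LULL1; score merges per-feature 667 nm fluorescence with signal-to-noise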
[16] = optical density change of DRC41 E. coli – strain DRC41, OD650, 24 h, E. coli filamentation project, primary screen (AID 1093);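 also: MC1000 strain lacking acrAB efflux and sulA so SOS filamentation is blocked; test concentration not given here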; details: E. coli DRC41 growth, higher = more signal, called active from +8 up or from −8 down
[17] = probe aLefty2 binding to arrayed compounds – biochemical, biotinylated probe, 635/667 nm fluorescence, primary screen (AID 1094); details: small-molecule microarray, higher = more signal;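 also: score merges spot fluorescence near 667 nm with spot signal-to-noise ratio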
[18] = system: Noggin (protein binding on small-molecule microarray); test: small molecules binding Noggin protein – biochemical, 635/667 nm fluorescence, primary screen (AID 1095); details: 635 nm fluorescence, higher = more signal;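 also: score merges 667 nm feature fluorescence with signal to noise over triplicate slides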
[19] = molecular target: Neurogenic locus notch homolog protein 3 (Homo sapiens) (UniProt Q9UM47); test: small molecules binding NOTCH3 protein – biochemical, 635/667 nm fluorescence, primary screen (AID 1096); details: small-molecule microarray, 635 nm fluorescence, higher = more signal
Neurogenic locus notch homolog protein 3 (Homo sapiens), sequence (Q9UM47 whole entry, looked up): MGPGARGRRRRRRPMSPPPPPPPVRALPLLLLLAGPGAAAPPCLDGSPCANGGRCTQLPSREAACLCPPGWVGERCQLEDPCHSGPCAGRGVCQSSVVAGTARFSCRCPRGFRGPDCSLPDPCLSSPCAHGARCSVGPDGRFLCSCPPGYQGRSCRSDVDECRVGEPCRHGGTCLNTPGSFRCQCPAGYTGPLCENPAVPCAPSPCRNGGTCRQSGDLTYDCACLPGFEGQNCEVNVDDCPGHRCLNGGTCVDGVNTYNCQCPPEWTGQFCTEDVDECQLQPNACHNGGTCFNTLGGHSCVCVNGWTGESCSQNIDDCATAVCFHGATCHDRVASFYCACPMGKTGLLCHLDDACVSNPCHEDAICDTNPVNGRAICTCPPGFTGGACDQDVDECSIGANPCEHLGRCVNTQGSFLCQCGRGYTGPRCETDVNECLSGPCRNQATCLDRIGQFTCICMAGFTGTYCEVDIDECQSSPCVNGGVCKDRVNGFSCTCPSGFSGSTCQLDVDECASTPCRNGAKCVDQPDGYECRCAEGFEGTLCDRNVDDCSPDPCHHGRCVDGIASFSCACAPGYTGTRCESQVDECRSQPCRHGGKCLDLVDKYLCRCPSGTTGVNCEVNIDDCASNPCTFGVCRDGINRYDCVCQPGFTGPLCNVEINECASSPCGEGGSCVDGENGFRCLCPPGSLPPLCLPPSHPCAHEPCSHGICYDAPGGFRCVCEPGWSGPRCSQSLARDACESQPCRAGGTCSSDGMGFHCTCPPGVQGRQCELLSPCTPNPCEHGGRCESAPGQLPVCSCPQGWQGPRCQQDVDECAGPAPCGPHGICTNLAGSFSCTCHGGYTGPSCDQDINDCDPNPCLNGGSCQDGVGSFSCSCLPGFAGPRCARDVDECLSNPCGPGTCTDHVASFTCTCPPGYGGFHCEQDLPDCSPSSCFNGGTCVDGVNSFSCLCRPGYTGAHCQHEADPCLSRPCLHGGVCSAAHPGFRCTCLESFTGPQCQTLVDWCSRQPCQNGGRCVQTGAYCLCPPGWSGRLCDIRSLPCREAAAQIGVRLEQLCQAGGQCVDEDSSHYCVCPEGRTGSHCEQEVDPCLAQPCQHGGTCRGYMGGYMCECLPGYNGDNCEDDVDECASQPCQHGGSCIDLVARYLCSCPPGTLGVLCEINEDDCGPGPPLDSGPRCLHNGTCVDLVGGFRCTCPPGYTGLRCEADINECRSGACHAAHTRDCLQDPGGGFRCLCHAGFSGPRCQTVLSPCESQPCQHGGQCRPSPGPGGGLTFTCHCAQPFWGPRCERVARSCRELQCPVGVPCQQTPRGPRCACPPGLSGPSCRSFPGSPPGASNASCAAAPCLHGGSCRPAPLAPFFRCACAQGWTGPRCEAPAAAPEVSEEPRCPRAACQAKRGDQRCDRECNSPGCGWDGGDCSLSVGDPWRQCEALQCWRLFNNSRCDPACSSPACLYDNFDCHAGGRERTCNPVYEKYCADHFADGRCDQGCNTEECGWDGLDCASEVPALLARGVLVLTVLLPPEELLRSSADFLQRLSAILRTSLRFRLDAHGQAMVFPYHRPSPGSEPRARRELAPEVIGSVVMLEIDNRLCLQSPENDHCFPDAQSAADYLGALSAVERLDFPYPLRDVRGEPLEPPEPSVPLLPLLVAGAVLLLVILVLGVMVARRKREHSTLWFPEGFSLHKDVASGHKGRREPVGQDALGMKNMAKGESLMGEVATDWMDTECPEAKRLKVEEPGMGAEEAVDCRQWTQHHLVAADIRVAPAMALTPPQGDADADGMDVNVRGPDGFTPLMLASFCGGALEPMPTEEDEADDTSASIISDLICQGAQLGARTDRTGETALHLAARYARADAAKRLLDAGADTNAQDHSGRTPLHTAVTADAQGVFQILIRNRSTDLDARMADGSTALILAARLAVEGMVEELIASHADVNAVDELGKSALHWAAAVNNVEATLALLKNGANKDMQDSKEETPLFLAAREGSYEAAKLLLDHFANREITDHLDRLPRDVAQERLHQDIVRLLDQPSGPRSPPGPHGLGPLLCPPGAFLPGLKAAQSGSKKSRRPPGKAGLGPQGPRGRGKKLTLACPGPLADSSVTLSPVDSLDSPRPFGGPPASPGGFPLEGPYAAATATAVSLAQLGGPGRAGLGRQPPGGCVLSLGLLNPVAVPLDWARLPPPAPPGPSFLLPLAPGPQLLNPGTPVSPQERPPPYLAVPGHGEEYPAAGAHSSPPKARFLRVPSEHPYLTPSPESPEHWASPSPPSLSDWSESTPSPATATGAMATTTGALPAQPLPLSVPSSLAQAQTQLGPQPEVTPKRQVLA

[20] = probe aEGFR binding to arrayed compounds – biochemical, biotinylated probe, 635/667 nm fluorescence, primary screen (AID 1097); details: small-molecule microarray, higher = more signal;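 also: probe is a biotinylated anti-EGFR antibody binding compounds printed on slides; score combines fluorescence near 667 nm and signal to noise of each spot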

SMILES	composite z-score [1]	composite z-score [2]	composite z-score [3]	composite z-score [4]	composite z-score [5]	composite z-score [6]	composite z-score [7]	z-score [8]	composite z-score [9]	composite z-score [10]	composite z-score [11]	z-score [12]	z-score [13]	z-score [14]	composite z-score [15]	z-score [16]	composite z-score [17]	composite z-score [18]	composite z-score [19]	composite z-score [20]
CN(C)C(=O)[C@]1(CCC(=O)OC(C)(C)C)N=C(c2ccc(OCCCO)cc2)O[C@@H]1c1ccccc1	-0.175	0.527	-0.016	0.776	1.3	1.91	1.4	0.788 (inactive)	0.268	-0.0645	0.637	0.182 (inactive)	-0.993 (inactive)	-0.273 (inactive)	3.56	1.27 (inactive)	0.0601	-0.674	-0.301	0.625
[N-]=[N+]=Nc1ccccc1C[C@]1(C(=O)NCc2ccccc2)N=C(c2ccc(OCCCO)cc2)O[C@H]1c1ccccc1	0.0843	0.984	0.0898	0.584	1.61	1.86	1.2	-2.1 (inactive)	1.22	0.0515	1.56	-0.623 (inactive)	0.69 (inactive)	17.8 (active)	3.34	0.7 (inactive)	0.206	0.383	1.12	0.048
O=C1c2ccccc2[C@@]2(Cc3ccccc3N(C3CC3)C2=O)[C@H](c2ccc(CO)cc2)N1C1CCCCC1	-0.0266	-0.625	-0.0325	-0.015	-0.119	0.123	-0.716	0.291 (inactive)	-0.0416	-0.0994	-0.767	-0.451 (inactive)	0.285 (inactive)	-0.728 (inactive)	1.79	-0.1 (inactive)	-0.17	-0.699	-0.938	-0.168
CCOC(=O)C[C@H]1[C@H](OC(=O)c2ccc(C(=O)c3ccccc3)cc2)[C@@H](NC(=O)c2ccc3ccccc3c2)c2cc(OCCCO)ccc2N1C(=O)c1ccccc1	-0.476	0.443	-0.0943	0.757	1.48	1.01	1.07	0.0732 (inactive)	0.355	-0.0672	1.56	-0.79 (inactive)	-0.681 (inactive)	-0.278 (inactive)	2.54	-0.551 (inactive)	0.0773	0.354	1.09	0.116
C=C(CCCC)C(=O)CC[C@@H](OC(=O)c1ccccc1-c1ccccc1C(=O)O)c1cccc(OCCO)c1	-0.208	0.996	-0.129	0.166	-0.404	0.143	0.742	0.238 (inactive)	-0.499	-0.249	1.53	0.299 (inactive)	-0.694 (inactive)	-0.541 (inactive)	0.13	0.169 (inactive)	-0.31	1.06	0.675	-0.287
COCCCNC(=O)[C@]1(Cc2ccccc2N=[N+]=[N-])N=C(c2ccc(OCCCO)cc2)O[C@@H]1c1ccccc1N=[N+]=[N-]	0.421	-0.0585	0.0797	0.491	1.3	1.86	1.15	-1.93 (inactive)	0.847	-0.0296	1.26	-0.922 (inactive)	-0.808 (inactive)	1.75 (inactive)	2.72	0.561 (inactive)	0.23	0.115	0.836	0.0656
CCCCN1CC=CC23O[C@@H]4C=CCOC(=O)[C@@H]4[C@H]2C(=O)N(CCCO)[C@@H]3C1=O (stereo not given in full)	0.594	-0.0489	-0.137	-0.423	-1.51	1.03	1.54	0.0518 (inactive)	-0.488	-0.134	0.412	0.228 (inactive)	-0.399 (inactive)	-0.191 (inactive)	2.41	1.42 (inactive)	-0.145	-0.957	-0.366	-0.285
CO[C@H]1O[C@H](CO)[C@@H](OC(=O)Nc2ccc(Oc3ccccc3)cc2)[C@H](OC(=O)Nc2ccccc2-c2ccccc2)[C@@H]1OC(=O)Nc1ccccc1-c1ccccc1	0.531	1.21	0.0325	1.02	1.57	1.59	1.18	1.17 (inactive)	1.03	-0.121	1.54	1.96 (inactive)	0.592 (inactive)	0.974 (inactive)	2.72	1.39 (inactive)	0.143	0.156	1.12	0.425
CN(C)CCCNC(=O)[C@@]1(C)c2ccccc2C(=O)N(Cc2cc(C(F)(F)F)cc(C(F)(F)F)c2)[C@H]1c1ccc(CO)cc1	-0.303	-0.401	-0.141	-0.404	-0.463	-0.012	0.538	0.123 (inactive)	-0.353	0.192	0.0376	0.113 (inactive)	-1.83 (inactive)	-0.945 (inactive)	0.324	-0.72 (inactive)	-0.192	-1.19	-0.35	-0.186
C[C@@H]1ON(c2ccc(C(=O)OC(C)(C)C)cc2)[C@H](c2ccc(Br)cc2)[C@H]1C(=O)N1C(=O)OC[C@H]1Cc1ccccc1	-0.312	0.155	0.0333	0.552	1.52	1.05	1.11	0.002 (inactive)	0.492	-0.0618	1.53	0.689 (inactive)	0.716 (inactive)	0.71 (inactive)	2.22	0.425 (inactive)	0.149	0.633	1.08	0.0338
CC(C)(C)OC(=O)CC[C@@]1(C(=O)O)N=C(c2ccc(OCCCO)cc2)O[C@@H]1c1ccccc1	0.308	-0.648	-0.0459	0.13	0.347	1.96	1.53	0.853 (inactive)	0.398	0.24	0.618	0.586 (inactive)	1.24 (inactive)	0.519 (inactive)	3.55	0.0219 (inactive)	0.021	-0.423	0.183	-0.0884
